The values that follow come from PubChem BioAssay (EPA / NIEHS).

Several values for one entry are separate records, joined by “and”; a condition that tells them apart may be missing. Identical values can stand only once. Activity calls are given as the source filed them. How the source made its calls: active means hit-call score of the fitted dose curve at least 0.9, where 1 is the maximum; inactive means score below 0.9.

Read-out in test [1]: Thrombomodulin, THBD (gene 7056)
Nature of the test: BSK_CASM3C_Thrombomodulin: BioMAP Diversity Plus: CASM3C Assay for Thrombomodulin Biomarker Activity (AID 2283051).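 Further: thrombomodulin protein level measured by ELISA 24 h after dosing.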 Conditions: primary human coronary artery smooth muscle cells; actives raise or lower the signal.

Read-out in test [2]: Tissue Factor, F3 (gene 2152)
Nature of the test: BSK_CASM3C_TissueFactor: BioMAP Diversity Plus: CASM3C Assay for Tissue Factor Biomarker Activity (AID 2283052).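 Further: cell surface tissue factor protein level read by ELISA.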 The conditions noted are these: primary human coronary artery smooth muscle cells; actives raise or lower the signal.

Read-out in test [3]: Interferon-gamma inducible Protein 10 (IP10), CXCL10 (gene 3627)
The experiment in a line: BSK_hDFCGF_IP10: BioMAP Diversity Plus: hDFCGF Assay for Interferon-gamma inducible Protein 10 (IP10) Biomarker Activity (AID 2283053). Conditions: primary human foreskin fibroblasts; actives raise or lower the signal. The method, boiled down:
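Human foreskin fibroblast primary cells (hDFCGF system) were dosed with chemical and assayed at 24 h; IP-10 measured by ELISA. Activity fitted bidirectionally relative to DMSO negative control as baseline.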

Read-out in test [4]: Urokinase-type plasminogen activator receptor (uPAR), PLAUR (gene 5329)
Nature of the test: BSK_CASM3C_uPAR: BioMAP Diversity Plus: CASM3C Assay for Urokinase-type plasminogen activator receptor (uPAR) Biomarker Activity (AID 2283054).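 Further: cell-surface uPAR protein level quantified by ELISA.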 Conditions: primary human coronary artery smooth muscle cells; actives raise or lower the signal.

Read-out in test [5]: Vascular cell adhesion molecule 1 (VCAM1), VCAM1 (gene 7412)
The experiment in a line: BSK_CASM3C_VCAM1: BioMAP Diversity Plus: CASM3C Assay for Vascular cell adhesion molecule 1 (VCAM1) Biomarker Activity (AID 2283055).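 Further: VCAM-1 protein level quantified by ELISA on the cells.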 The conditions noted are these: primary human coronary artery smooth muscle cells; actives raise or lower the signal.

Read-out in test [6]: Collagen III, COL3A1 (gene 1281)
The experiment in a line: BSK_hDFCGF_CollagenIII: BioMAP Diversity Plus: hDFCGF Assay for Collagen III Biomarker Activity (AID 2283056). The conditions noted are these: primary human foreskin fibroblasts; actives raise or lower the signal. The method, boiled down:
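hDFCGF primary human dermal fibroblasts; 24 h chemical exposure; collagen III by ELISA; bidirectional curve fit vs DMSO baseline (gain or loss of signal).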

Read-out in test [7]: Interleukin-8 (IL8), CXCL8 (gene 3576)
The experiment in a line: BSK_hDFCGF_IL8: BioMAP Diversity Plus: hDFCGF Assay for Interleukin-8 (IL8) Biomarker Activity (AID 2283058). Conditions: primary human foreskin fibroblasts; actives raise or lower the signal. In outline: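 ELISA read-out of IL-8 from primary human foreskin fibroblast cultures taken 24 h after dosing; values are bidirectional fits relative to DMSO vehicle.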

Test [8] is described as follows: BSK_hDFCGF_Proliferation: Cell Proliferation Assessment in the BioMAP Diversity Plus: hDFCGF Assay (AID 2283059).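 Further: curves fitted for both rise and fall of signal versus DMSO baseline.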 The conditions noted are these: primary human foreskin fibroblasts. In outline: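 Sub-confluent human foreskin fibroblast cultures receive test chemical […]. Relative cell number is quantified by sulforhodamine B staining (0.1%, after 10% TCA fixation) at 560 nm, with bidirectional fitting referenced to DMSO.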

Read-out in test [9]: Macrophage colony-stimulating factor (MCSF), CSF1 (gene 1435)
The experiment in a line: BSK_hDFCGF_MCSF: BioMAP Diversity Plus: hDFCGF Assay for Macrophage colony-stimulating factor (MCSF) Biomarker Activity (AID 2283060). The conditions noted are these: primary human foreskin fibroblasts; actives raise or lower the signal. In outline:
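ELISA read-out of M-CSF in human dermal foreskin fibroblast cultures, 24 h after chemical dosing; gain or loss of signal fitted bidirectionally relative to DMSO baseline.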

A short description of test [10]: BSK_hDFCGF_SRB: Viability Assessment in the BioMAP Diversity Plus: hDFCGF Assay (AID 2283061).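 Further: cells exposed to compound for 24 h before the read.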 Conditions: primary human foreskin fibroblasts. In outline:
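Primary human foreskin fibroblasts; 24 h post-dose; fixed 10% TCA, stained 0.1% SRB, A560 read; total protein as overt cytotoxicity measure; curves fit bidirectionally vs DMSO control.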

Read-out in test [11]: TIMP metallopeptidase inhibitor 1 (TIMP1), TIMP1 (gene 7076)
Nature of the test: BSK_hDFCGF_TIMP1: BioMAP Diversity Plus: hDFCGF Assay for TIMP metallopeptidase inhibitor 1 (TIMP1) Biomarker Activity (AID 2283062). Conditions: primary human foreskin fibroblasts; actives raise or lower the signal. In outline:
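ELISA readout of TIMP-1 from human dermal foreskin fibroblast cultures 24 h post-dosing. Curves were fitted in both directions against DMSO baseline, with SRB total-protein staining in parallel cultures as a cytotoxicity check.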

Read-out in test [12]: Matrix Metallopeptidase 1 (MMP1), MMP1 (gene 4312)
The experiment in a line: BSK_hDFCGF_MMP1: BioMAP Diversity Plus: hDFCGF Assay for Matrix Metallopeptidase 1 (MMP1) Biomarker Activity (AID 2283064). The conditions noted are these: primary human foreskin fibroblasts; actives raise or lower the signal. In outline: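 Primary human foreskin fibroblasts exposed to chemicals for 24 h; MMP1 measured by ELISA. Cytotoxicity tracked by SRB staining in parallel cultures; bidirectional fit relative to DMSO.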

Read-out in test [13]: Vascular cell adhesion molecule 1 (VCAM1), VCAM1 (gene 7412)
Nature of the test: BSK_hDFCGF_VCAM1: BioMAP Diversity Plus: hDFCGF Assay for Vascular cell adhesion molecule 1 (VCAM1) Biomarker Activity (AID 2283065).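 On AC50: VCAM-1 protein level quantified by ELISA after 24 h chemical exposure.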 The conditions noted are these: primary human foreskin fibroblasts; actives raise or lower the signal. In outline: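 ELISA read-out of VCAM-1 on human skin fibroblasts, 24 h post-dose; gain or loss of signal fitted bidirectionally against DMSO baseline.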

Read-out in test [14]: Plasminogen activator inhibitor-1 (PAI1), SERPINE1 (gene 5054)
The experiment in a line: BSK_hDFCGF_PAI1: BioMAP Diversity Plus: hDFCGF Assay for Plasminogen activator inhibitor-1 (PAI1) Biomarker Activity (AID 2283066). Conditions: primary human foreskin fibroblasts; actives raise or lower the signal. The method, boiled down: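 Human foreskin fibroblasts in the hDFCGF system were dosed with compound for 24 h; PAI-1 was quantified by ELISA. Bidirectional curve fitting used DMSO as negative control and baseline.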

Read-out in test [15]: Intercellular Adhesion Molecule 1 (ICAM1), ICAM1 (gene 3383)
Nature of the test: BSK_KF3CT_ICAM1: BioMAP Diversity Plus: KF3CT Assay for Intercellular Adhesion Molecule 1 (ICAM1) Biomarker Activity (AID 2283067). The conditions noted are these: primary human keratinocytes with fibroblasts; actives raise or lower the signal. The method, boiled down: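 ELISA readout of ICAM-1; KF3CT human skin co-culture (keratinocytes + foreskin fibroblasts), 24 h post-dose; gain/loss fit vs DMSO baseline.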

Read-out in test [16]: Interferon-gamma inducible Protein 10 (IP10), CXCL10 (gene 3627)
The experiment in a line: BSK_KF3CT_IP10: BioMAP Diversity Plus: KF3CT Assay for Interferon-gamma inducible Protein 10 (IP10) Biomarker Activity (AID 2283068). Conditions: primary human keratinocytes with fibroblasts; actives raise or lower the signal. In outline:
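ELISA read-out of IP-10 after 24 h chemical dosing of human skin primary co-culture (keratinocytes, foreskin fibroblasts). Gain or loss of signal relative to DMSO, bidirectional curve fit.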

Test [17] can be described thus: BSK_KF3CT_SRB: Viability Assessment in the BioMAP Diversity Plus: KF3CT Assay (AID 2283069).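 Further: total protein by sulforhodamine B staining as a cytotoxicity measure; read 24 h after compound addition.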 The conditions noted are these: primary human keratinocytes with fibroblasts. The method, boiled down: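 Human keratinocyte and foreskin fibroblast co-culture exposed to chemical for 24 h. Total protein measured in parallel cultures by 0.1% sulforhodamine B staining after 10% TCA fixation, read at 560 nm; bidirectional fit relative to DMSO.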

Read-out in test [18]: Interleukin-1 alpha (IL1a), IL1A (gene 3552)
Nature of the test: BSK_KF3CT_IL1a: BioMAP Diversity Plus: KF3CT Assay for Interleukin-1 alpha (IL1a) Biomarker Activity (AID 2283070). The conditions noted are these: primary human keratinocytes with fibroblasts; actives raise or lower the signal. The method, boiled down: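 Primary human keratinocyte plus foreskin fibroblast co-culture, dosed and measured at 24 h in 96-well plates. IL-1a level quantified by ELISA; bidirectional fit relative to DMSO.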

Read-out in test [19]: Monokine induced gamma interferon (MIG), CXCL9 (gene 4283)
The experiment in a line: BSK_hDFCGF_MIG: BioMAP Diversity Plus: hDFCGF Assay for Monokine induced gamma interferon (MIG) Biomarker Activity (AID 2283063). The conditions noted are these: primary human foreskin fibroblasts; actives raise or lower the signal. In outline: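 Fibroblasts (human foreskin, primary) dosed, 24 h, MIG by ELISA; fit bidirectional vs DMSO.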

For the compound `NC(=NCCCCCCN=C(N)/N=C(\N)Nc1ccc(Cl)cc1)/N=C(\N)Nc1ccc(Cl)cc1`, the AC50 is 4.64 µM (active) in [1]; 2.1 µM (active) in [2]; 8.17 µM (active) in [3]; 4.86 µM (active) in [4]; 9.65 µM (active) in test [5]; 1.18 µM (active) in [6]. The AC50 was 1.44 µM (active) in test [8]; 4.84 µM (active) in test [9]; 4.77 µM (active) in test [10]; 6.5 µM (active) in test [11]; 7.45 µM (active) in [12]; 5.46 µM (active) in test [13]. The AC50 in test [14] is 3.67 µM (active); in test [15], 7.53 µM (active); in [16] it was 6.16 µM (active); in [17] it was 4.79 µM (active); in [18], 4.32 µM (active). Besides, in [7], the outcome was inactive.

In the case of `CN(C)CCOC(c1ccccc1)c1ccccc1`, the outcome in test [1], in test [2], in [4], in test [5], in [6] and in test [7] was inactive. Also, the outcome in [8], in test [10], in test [11], in test [19], in [12] and in test [13] was inactive. In addition, the result in test [14], in test [15], in test [16], in test [17] and in test [18] was inactive. For the same compound, the AC50 in test [3] was 33.6 µM (active).

Regarding `Cc1[nH]nc2c1N=C(c1ccccc1Cl)c1cc([N+](=O)[O-])ccc1N2`, the result in [1], in test [2], in [3], in [4], in test [6] and in test [7] was inactive. Moreover, the outcome in [9], in test [10], in test [11], in test [13], in test [15] and in test [16] was inactive. The result in [17] and in test [18] was inactive. Besides, the AC50 in test [5] is 9.37 µM (active); in [8], 0.187 µM (active); in test [19], 31.1 µM (active); in test [12], 2.47 µM (active); in [14] it was 5.16 µM (active).

With `OCCN1CN(CCO)CN(CCO)C1`, the result in test [1], in test [2], in test [4], in [6], in test [7] and in [10] was inactive. Besides, the result in [11], in test [12], in test [14], in [16] and in test [17] was inactive. Moreover, the AC50 is 20 µM (active) in test [3]; 32.8 µM (active) in test [5]; 25.8 µM (active) in test [8]; 20 µM (active) in test [9]; 20 µM (active) in test [19]; 15.5 µM (active) in test [13]. Further, the half-maximal activity concentration (AC50) in test [15] was 20 µM (active); in test [18], 5.9 µM (active).

As for `Oc1c(Cl)cc(Cl)cc1Sc1cc(Cl)cc(Cl)c1O`, the AC50 in test [1] was 12.8 µM (active) and 12.6 µM (active); in test [3] it was 1.66 µM (active) and 1.94 µM (active); in test [4] it was 20 µM (active) and 18.3 µM (active); in test [5], 20 µM (active) and 12.7 µM (active); in test [6], 1.39 µM (active) and 455 nM (active); in test [7] it was 4.43 µM (active) and 4.46 µM (active). Also, the AC50 was 1.08 µM (active) and 148 nM (active) in test [8]; 1.46 µM (active) and 1.59 µM (active) in [9]; 1.67 µM (active) and 1.78 µM (active) in test [10]; 2.06 µM (active) and 1.74 µM (active) in [11]; 2.22 µM (active) in test [19]; 2.14 µM (active) and 2.37 µM (active) in [12]. Further, the AC50 in [13] was 1.43 µM (active) and 1.52 µM (active); in test [14], 1.23 µM (active) and 1.32 µM (active); in test [15], 3.11 µM (active) and 3.28 µM (active); in [16], 2.75 µM (active) and 2.98 µM (active); in test [18], 2.22 µM (active) and 2.17 µM (active). Moreover, the outcome in [2] and in test [17] was inactive.

Consider `CCCCC(CC)C(=O)O` (stereo unspecified), for which the result in test [1], in test [2], in [3], in [4], in test [5] and in test [6] was inactive. Besides, the outcome in test [7], in test [8], in test [9], in test [10], in test [11] and in test [19] was inactive. The result in test [12], in [13], in test [14], in test [15], in test [16] and in test [17] was inactive. Further, in test [18], the outcome was inactive.

`CC(=O)Nc1ccc(O)cc1`: the outcome in test [1], in test [2], in test [3], in [4], in test [5] and in test [6] was inactive. Besides, the result in [7], in [8], in [9], in test [10], in test [11] and in [19] was inactive. The outcome in test [12], in test [13], in test [14], in test [15], in [16] and in test [17] was inactive. Further, the outcome in test [18] was inactive.

The term AC50 denotes the concentration at which the activity in the assay is half-maximal.
